# In the library only some 3.9% were active in any assay of this set; here they are far more common.
# CR mimetic SO = yeast age-related superoxide inhibition as caloric restriction mimetic | AID 2690 | superoxide response (% of plate mean), % at 10 µM | S. cerevisiae aged cells, superoxide DHE fluorescence; active compounds read low | actives 0.18% (n = 330,000);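 active = superoxide response under a set limit, about three screen SD below normal, cut at about 65% in these data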;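 note: yeast aged for seven days with compound at 30 °C before DHE staining; 100% = average MFI of all compound-treated wells on the plate with controls excluded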
# HIF activator = HIF pathway transcriptional activation; AID 1910; U2OS HRE-luciferase reporter, luminescence; normalized: DMSO 0%, desferrioxamine 100%; actives 0.32% (n = 300,000); activation, % at 7.5 µM (by protocol);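 active = mean activation of at least 10% of the iron chelator positive control signal, with at least half of replicates also reaching 10%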
# PLCg1 inh = blocks human PLC-gamma1 enzyme activity; inhibition, % at 12.2 µM; purified PLC-gamma1, fluorogenic substrate, fluorescence; P19174; actives 0.84% (n = 370,000); in the data active = inhibition above about 9.5%
# AHR act = activators of human aryl hydrocarbon receptor | AHR-responsive luciferase reporter cells, luminescence | activation, % at 5 µM | actives 2.5% (n = 320,000) | AID 2796; in the data active = activation above about 47%;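 note: 0% = vehicle wells and 100% = reference agonist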
# HGIII-sPLA2 inh = Inhibits HGIII-sPLA2 liposome hydrolysis, primary screen; Q9NZ20; QFRET BODIPY PC-A2 liposome hydrolysis, fluorescence; inhibition, % at 12.2 µM; actives 0.56% (n = 370,000); AID 743126;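 active = inhibition above mean plus 3 SD of compounds lying within the high and low control bounds, cut at about 19% in these data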;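 note: 0% = median of test compound wells and 100% = no enzyme DMSO wells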
# PLC-beta3 inh = blocks human PLC-beta3 enzyme activity. AID 720704. inhibition, % at 12.2 µM. actives 0.18% (n = 370,000). Purified PLC-beta3, fluorogenic substrate, fluorescence. Q01970; in the data active = inhibition above about 11%;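 note: 0% = median of compound wells on plate and 100% = full blocker control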
# * = called active by the depositor; i = inactive; · = not tested or not shown.
SMILES,CR mimetic SO,HIF activator,PLCg1 inh,AHR act,HGIII-sPLA2 inh,PLC-beta3 inh
O=C(O)c1ccc(-n2nnnc2SCc2cccc(Br)c2)cc1,132,0,1,2,9,-3
COc1cccc(C(=O)Nc2ccc3c(c2)n(C)c(=O)n3C)c1,107,0,3,48*,2,1
CCn1c(CSc2nc3ccccc3[nH]2)nc2cc(C(=O)O)ccc21,93,-1,-120,60*,0,-146
Cc1sc(NC(=O)C2=COCCO2)nc1-c1ccc(F)cc1,119,2,-4,52*,-12,-15
NC(c1csc(Nc2nccc(C(F)(F)F)n2)n1)C1CCCCC1 (configuration not stated),·,·,2,·,11,0
O=C(O)Cc1sc(Nc2cccc3ccccc23)nc1-c1ccccc1,98,·,-31,61*,6,-53
COc1ccc(C)cc1-n1nnnc1SCc1nc(N)nc(N(C)C)n1,·,·,1,·,17,-2
Cn1c(=O)c2cc3c(nc2n(C)c1=O)CC(c1ccccc1)CC3=O (configuration not stated),86,-1,-1,59*,-4,-4
CCOc1cc(C(C(=O)NCC2CCCO2)N(C(=O)Cn2nnc3ccccc32)c2ccccc2OC)ccc1O (configuration not stated),100,0,1,6,-14,-4
CC(=O)N1c2ccc(S(=O)(=O)NCCc3ccccc3)cc2CC1C (configuration not stated),99,18*,7,3,-4,-4
O=C(C(=O)N1CCN(S(=O)(=O)c2ccc(F)cc2)CC1)c1cccc(C(F)(F)F)c1,·,·,-2,·,3,-2
CNc1c(C(=O)O)ccc2c1C(=O)c1ccccc1C2=O,102,0,-1,0,6,0
N/C(=N\OC(=O)c1cccc(Br)c1)c1ccncc1,108,0,1,53*,-2,4
CCOC(=O)c1c(C)nc2c3ccccc3ccn12,92,1,3,75*,3,-1
O=C(NCCCn1ccnc1)Nc1cccc(Cl)c1,95,0,2,60*,-10,2
Cc1ccc(C(C)(C)C)c(OCCCn2ccnc2)c1,86,-1,7,48*,-27,3
O=C(Nc1ccc(Cl)c(Cl)c1)Nc1cc(C(=O)NC2CC2)ccc1Cl,102,0,·,74*,·,·
O=C(c1ccc2c(c1)OCO2)C1CCCN(Cc2cccn2-c2cccnc2)C1 (configuration not stated),105,0,-5,49*,-6,-13
FC(F)(F)c1cccc(N2CCN(C(=S)Nc3nccc4ccccc34)CC2)c1,·,·,-3,·,10,-56
Cc1cccn2cc(-c3ccc(Cl)cc3)nc12,108,-3,-6,71*,-1,-13
O=S(=O)(c1cccs1)N1CCCc2nc(-c3ccc(F)cc3)ccc21,·,·,1,·,2,3
COC(=O)C1=C(C)N(Cc2ccccc2C(F)(F)F)C(=NCc2ccccc2)NC1c1ccc(Cl)cc1 (configuration not stated),·,·,6,·,15,-3
COc1ccc(C(=O)Nc2ccc(NC(=O)c3ccccn3)cn2)cc1,·,2,2,·,-1,-3
CC(=O)Nc1nc2cc3c(cc2s1)OCO3,105,3,1,54*,4,0
CCOC(=O)Cn1cc(CN2C(C(=O)OC)CN(C3CC3)CCS2(=O)=O)nn1 (configuration not stated),·,·,-2,·,11,1
SMILES,CR mimetic SO,HIF activator,PLCg1 inh,AHR act,HGIII-sPLA2 inh,PLC-beta3 inh
CC(=O)Nc1cccc(-c2csc(Nc3cc(C)ccn3)n2)c1,113,·,-9,109*,-18,-9
Clc1ccccc1-c1nnc2sc(-c3cccs3)nn12,143,0,0,71*,-6,-1
O=C1CC(c2ccccc2)CC(O)=C1C=Nc1ccccc1Cl (configuration not stated),83,0,-4,7,-7,-2
COc1ccccc1N1CCN(C(=O)c2ccc3c(c2)CCN3S(=O)(=O)c2ccccc2)CC1,107,0,11*,1,-18,-13
N/C(=N\OC(=O)COc1ccc(Br)cc1)c1cccc([N+](=O)[O-])c1,97,0,0,-2,6,-7
FC(F)(F)c1ccc(-c2nc(=S)[nH][nH]2)cc1,90,96*,4,10,-15,-6
CC(/C=N\NC(=O)CSc1nnc(-c2ccc(Br)cc2)n1-c1ccccc1)=C\c1ccco1,·,·,-8,·,-5,-14
O=C(O)c1ccc(-c2sc(Nc3ccccc3)n[n+]2-c2ccccc2)cc1,110,0,2,43,4,3
CC(NC(=O)c1cc2cc(F)ccc2[nH]1)c1ccccc1 (configuration not stated),90,0,-5,53*,-3,-14
O=C(CCSc1nnc2scc(-c3ccccc3)n12)NCc1ccc2c(c1)OCO2,98,0,-1,2,2,5
COc1ccc(-c2cc(C(=O)Nc3cccc(O)c3)no2)cc1,100,-1,-2,1,-34,-9
O=C(Cc1nnc(NC(=O)c2ccccc2)s1)N/N=C\c1ccc(O)c(O)c1,100,0,-8,56*,-20,-19
O=C(Nc1nnc([C@@H]2C[C@H](O)[C@@H](CO)O2)s1)c1c(F)cccc1F,·,·,-2,·,14,2
Cc1ccc(CNS(=O)(=O)c2ccc(-n3cccn3)cc2)cc1,·,·,5,·,-3,0
CCn1c(=O)cc(OCC(=O)NCCc2cccc(C)c2)c2ccccc21,105,0,-2,17,-2,-1
Cc1ccc(S(=O)(=O)N(C)/N=C2/C(=O)N(CC(=O)O)c3ccccc32)cc1,114,-1,4,-1,18,-1
O=C(NC1CCCCN(Cc2ccc(Cl)cc2)C1=O)c1ccc2ccccc2c1 (configuration not stated),·,·,6,·,-2,1
COC(=O)[C@]1(CNC(=O)C(C)(C)C)CC(=O)N(Cc2ccc(Cl)cc2)[C@@H]1c1ccc(OC)cc1,·,·,3,·,-2,5
NC(=O)C1CCN(c2nc(-c3ccc(N)cc3)cs2)CC1,·,·,-14,·,3,-19
COc1cccc(/C=N/Nc2ncnc3c2[nH]c2ccc(C)cc23)c1OC,103,0,-7,62*,-6,-14
COCc1cc(N2CCCCC2)nc(-c2ccccc2)n1,96,0,-1,7,1,0
Cc1ccc(CC2CC(=O)N(c3ccc(C)cc3)C2=O)cc1 (configuration not stated),73,-1,-2,0,-2,-4
CCCCCCCCN1C(=O)[C@@H](CC(=O)NCc2ccc(OC)c(OC)c2)C[C@@]2(C(=O)OC)C1=C[C@H](C(C)C)O[C@@H]2C1CC1,·,·,-1,·,-18,7
COc1ccc(-n2c(COc3ccccc3)nnc2SCC(=O)Nc2ccccc2-c2ccccc2)cc1,·,·,5,·,-23,5

# Screening data as filed in PubChem BioAssay.
